IL-1B inflam inh = inflammasome signaling inhibition, IL-1 beta readout; actives 4.7% (n = 360,000); activity change, % at 57.5 µM; THP-1 LPS/ATP IL-1B secretion, AlphaLISA, 16 h; hits give low values; in the data active = activity change below about -50%; inconclusive = mostly about -30% to -49%; also: % is scaled to controls: 0 for no effect and ±100 for the full control effect
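THP-1 cells pretreated 1 hr with compounds (up to 57.5 uM final), then stimulated with LPS (250 ng/mL final) plus ATP (1.25 mM final); secreted IL-1B measured by AlphaLISA after 16 hr, decreased signal indicating inhibition.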
DT40 TDP1 no CPT = qHTS for Inhibitors of human tyrosyl-DNA phosphodiesterase 1 (TDP1): qHTS in cells in absence of CPT; DT40 Tdp1-/- hTDP1 cells, no CPT, ATP luminescence, 48 h; Potency, µM (doses to about 46.2 µM), for inactives: top-dose activity change, negative = growth inhibition, usual class: inhibitors; actives 15% (n = 420,000); AID 686978, 2013; also: potency is read from the fitted curve at half-maximal effect; % is scaled to controls: 0 for no effect and ±100 for the full control effect; nearly all actives have a fitted effect of over 55% in size
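Seeded 400 DT40-hTDP1 cells/well (vehicle DMSO, no 20 nM CPT); pinned compounds; ≥48 hr at 37 °C; CellTiter-Glo luminescence as viability measure.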
DT40 TDP1 CPT = growth inhibition of DT40 Tdp1-/-;hTDP1 cells with camptothecin (screen for TDP1 inhibitors). chicken DT40 Tdp1-/-;hTDP1 cells + 20 nM CPT, ATP luminescence, 48 h. Potency, µM (doses to about 46.2 µM), without a hit: at the highest dose activity change, negative = growth inhibition, most hits filed as inhibitors. actives 12% (n = 420,000). AID 686979; also: potency is read from the fitted curve at half-maximal effect; % is scaled to controls: 0 for no effect and ±100 for the full control effect; nearly all actives have a fitted effect of over 55% in size
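Chicken DT40 Tdp1-/- cells complemented with human TDP1, 400 cells/well, exposed to compounds plus 20 nM camptothecin for at least 48 h at 37 C; viability read as ATP content by CellTiter-Glo luminescence.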
D3 antag = antagonists of human D3 dopamine receptor; AID 652054; P35462; max response, negative = inhibition, %; actives 2.5% (n = 360,000); D3R cells, DiscoveRx beta-arrestin luminescence, antagonist mode; hits give low values; in the data active = max response below about -50%; inconclusive = no clear call, values can overlap the other calls; also: % is scaled to controls: 0 for no effect and ±100 for the full control effect
Target sequence (P35462 whole entry, looked up): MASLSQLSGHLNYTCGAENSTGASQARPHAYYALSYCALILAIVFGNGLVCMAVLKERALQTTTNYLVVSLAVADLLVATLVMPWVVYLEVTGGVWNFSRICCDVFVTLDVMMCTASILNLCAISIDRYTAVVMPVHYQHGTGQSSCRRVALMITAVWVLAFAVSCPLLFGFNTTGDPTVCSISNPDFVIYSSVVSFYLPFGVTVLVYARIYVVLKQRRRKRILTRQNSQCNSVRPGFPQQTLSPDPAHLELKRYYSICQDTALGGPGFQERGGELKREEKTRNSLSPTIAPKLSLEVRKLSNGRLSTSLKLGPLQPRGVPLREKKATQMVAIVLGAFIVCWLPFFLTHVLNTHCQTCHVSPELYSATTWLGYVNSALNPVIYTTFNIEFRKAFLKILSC
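Cells plated overnight at 1500 cells/well, then exposed to library compounds with dopamine controls for 90 minutes at 37 degrees C. DiscoveRx reagent added for 30–60 minutes at room temperature; luminescence read, quantitative HTS format.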
D3 ag = agonists of human D3 dopamine receptor. actives 0.58% (n = 410,000). D3R DiscoveRx beta-arrestin cells, luminescence, 90 min. max activation, %. P35462. AID 652048; in the data active = max activation above about 30%; also: 0% is about no effect
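Agonist mode: compounds and dopamine controls were applied to plated cells for 90 min at 37 degrees C after an overnight attachment at 1500 cells/well. Luminescent read-out followed 30 - 60 minutes at room temperature with DiscoveRx detection reagent.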
ClpP mod = qHTS Assay for Activators of ClpP | purified B. subtilis ClpP, FRET peptide cleavage, 20 min | AID 651965, 2013 | actives 1.9% (n = 340,000) | ATP-dependent Clp protease proteolytic subunit (Bacillus subtilis (strain 168)), P80244 | Potency, µM (highest dose often 57.5 µM), inactives show at the top dose activity change, negative = active; active = well fitted falling curve with a large enough effect; inconclusive = small, poorly fitted or top-dose-only effect; inactive = no such curve, though single readings can be large or run the other way; also: potency is read from the fitted curve at half-maximal effect; the source files actives as falling curves though it sought activators and does not explain the sign; nearly all actives have a fitted effect of over 65% in size
Target sequence (P80244 whole entry, looked up): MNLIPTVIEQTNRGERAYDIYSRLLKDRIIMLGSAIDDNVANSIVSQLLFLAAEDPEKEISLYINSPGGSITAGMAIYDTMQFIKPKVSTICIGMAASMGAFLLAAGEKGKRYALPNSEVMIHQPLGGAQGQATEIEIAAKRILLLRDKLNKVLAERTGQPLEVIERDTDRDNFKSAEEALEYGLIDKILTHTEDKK
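Buffer: 100 mM Tris/HCl pH8, 100 mM KCl, 0.05% low protease BSA, 2.5% glycerol, 0.01% Tween-20. ClpP 10 microg/mL final; 20 min RT; delta FRET normalized to ADEP and DMSO controls.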
The depositor's hits bear a star; [ ] = another dose, or the depositor's remark. Sampled rows, rich in hits. Any-hit rate of the full collection: about 21%. Unless noted, calls follow the shape of the dose curve; as a rule, active = well fitted inhibition curve with a large enough effect; inconclusive = small, poorly fitted or top-dose-only effect; inactive = flat fitted curve, though single readings scatter.

How did NC(=O)c1cc2ccccc2o/c1=N\NC(=O)c1ccccc1O do in these assays?
IL-1B inflam inh: -26; DT40 TDP1 no CPT: inconclusive; DT40 TDP1 CPT: inconclusive; D3 antag: -10; D3 ag: -2; ClpP mod: -1%

What do the screens show for `Cc1csc(=O)n1CC(=O)OCC(=O)c1c(N)n(C)c(=O)n(C)c1=O`?
IL-1B inflam inh: 0; DT40 TDP1 no CPT: inconclusive; DT40 TDP1 CPT: -24%; D3 antag: 9; D3 ag: 6

Results for CC(=O)c1cc(CN2CCN(Cc3ccc(C)cc3)C(CCO)C2)cs1 (stereo unspecified) ?
IL-1B inflam inh: -24; DT40 TDP1 no CPT: inconclusive; DT40 TDP1 CPT: -13%; D3 antag: -86*; D3 ag: -4; ClpP mod: -2%

Results for COc1cc2cc(CN(Cc3cccnc3)C(=O)NCc3ccccc3)c(=O)[nH]c2cc1OC ?
IL-1B inflam inh: -24; DT40 TDP1 no CPT: inconclusive; DT40 TDP1 CPT: inconclusive; D3 antag: 24; D3 ag: -5; ClpP mod: 25µM*

Results for Cc1ccc(N=c2ssnc2Cl)cc1 ?
IL-1B inflam inh: -17; DT40 TDP1 no CPT: 3.7µM*; DT40 TDP1 CPT: 5.8µM*; D3 antag: -27; D3 ag: 15; ClpP mod: 0%

Results for COc1ccc(S(=O)(=O)NC(=O)C2(C)CCN2C(=O)Cc2cccc3ccccc23)cc1 (stereo unspecified) ?
IL-1B inflam inh: 24; DT40 TDP1 no CPT: -5%; DT40 TDP1 CPT: 4%; D3 antag: 15; D3 ag: 6; ClpP mod: 0%

What do the screens show for `COc1ccc(NC(=O)CSc2cn(CCNC(=O)c3c(F)cccc3F)c3ccccc23)cc1`?
DT40 TDP1 no CPT: inconclusive; DT40 TDP1 CPT: inconclusive; D3 ag: 4; ClpP mod: -1%

Results for Cc1cc(=O)[nH]c(N/N=C/c2ccccn2)n1 ?
IL-1B inflam inh: 89; DT40 TDP1 no CPT: 4.6µM*; DT40 TDP1 CPT: 3.7µM*; D3 antag: 2; D3 ag: 0; ClpP mod: 3%

Results for O=C(/C=C/c1ccc2c(c1)OCO2)c1ccco1 ?
IL-1B inflam inh: -96*; DT40 TDP1 no CPT: -27%; DT40 TDP1 CPT: -19%; D3 antag: -15; D3 ag: 1; ClpP mod: -5%

How did COc1ccc(Cl)cc1C1CC(=O)Nc2cc3c(cc21)OCCO3 (stereo unspecified) do in these assays?
DT40 TDP1 no CPT: 0.37µM*; DT40 TDP1 CPT: 0.65µM*; D3 ag: -13; ClpP mod: 1%

Results for CCOC(=O)c1sc(-c2ccc(F)cc2)cc1NC(=O)Nc1ccccc1OC ?
IL-1B inflam inh: inactive; DT40 TDP1 no CPT: inconclusive; DT40 TDP1 CPT: 16µM*; D3 antag: 10; D3 ag: -4; ClpP mod: 18µM*

What do the screens show for `CC(C)C(NS(=O)(=O)c1cccc(C(F)(F)F)c1)C(=O)NCc1cccs1` (stereo unspecified)?
IL-1B inflam inh: 10; DT40 TDP1 no CPT: inconclusive; DT40 TDP1 CPT: 1%; D3 antag: -2; D3 ag: 0; ClpP mod: -1%

What do the screens show for `Cc1c(C(=O)N2CCOCC2)c(S(=O)(=O)N2CCN(c3ccc(Cl)cc3)CC2)c(C)n1C`?
IL-1B inflam inh: -2; DT40 TDP1 no CPT: 22%; DT40 TDP1 CPT: -11%; D3 antag: -1; D3 ag: 2; ClpP mod: -1%

What do the screens show for `Cc1cnc(C(=O)Nc2ccc(-n3cnnn3)cc2)cn1`?
IL-1B inflam inh: 9; DT40 TDP1 no CPT: inconclusive; DT40 TDP1 CPT: 18µM*; D3 antag: 10; D3 ag: -3; ClpP mod: -1%

How did NC(=O)c1ccc(NC(=O)COC(=O)CCC2CCCCC2)cc1 do in these assays?
IL-1B inflam inh: 13; DT40 TDP1 no CPT: -2%; DT40 TDP1 CPT: 10%; D3 antag: -10; D3 ag: 1; ClpP mod: -2%

What do the screens show for `CCCCOc1ccc(C(=O)N/C(=C/c2cccc([N+](=O)[O-])c2)C(=O)O)cc1`?
IL-1B inflam inh: -62*; DT40 TDP1 no CPT: -26%; DT40 TDP1 CPT: -7%; D3 antag: -10; D3 ag: -29

What do the screens show for `CC(C)(C)N(Cc1ccccc1)C(=O)COC(=O)c1ccc(N2CCCC2=O)cc1`?
IL-1B inflam inh: -8; DT40 TDP1 no CPT: 16µM*; DT40 TDP1 CPT: inconclusive; D3 antag: -22; D3 ag: -13

Results for COC(=O)c1cn(NC(=O)c2cc([N+](=O)[O-])ccc2F)c(=O)c2ccccc12 ?
IL-1B inflam inh: -93*; DT40 TDP1 no CPT: 4.6µM*; DT40 TDP1 CPT: 3.3µM*; D3 antag: -29; D3 ag: -3

What do the screens show for `Cn1c(=O)c2nc(Cl)c(-c3ccccc3)nc2n(C)c1=O`?
IL-1B inflam inh: -13; DT40 TDP1 no CPT: inconclusive; DT40 TDP1 CPT: 2%; D3 antag: 12; D3 ag: 4; ClpP mod: 25µM*

What do the screens show for `Cc1cccc(NC(=O)CSc2nnc(Cc3ccccc3)o2)c1`?
IL-1B inflam inh: 7; DT40 TDP1 no CPT: -13%; DT40 TDP1 CPT: -9%; D3 antag: -11; D3 ag: 0

Results for O=C(N/N=C/c1cn(CCOc2ccccc2)c2ccccc12)c1ccncc1 ?
IL-1B inflam inh: 14; DT40 TDP1 no CPT: -7%; DT40 TDP1 CPT: 1%; D3 antag: 12; D3 ag: 1; ClpP mod: 0%

What do the screens show for `CCCc1nc2c(s1)CCc1onc(-c3cccc([N+](=O)[O-])c3)c1-2`?
IL-1B inflam inh: 17; DT40 TDP1 no CPT: 4%; DT40 TDP1 CPT: 32%; D3 antag: 49; D3 ag: 34*; ClpP mod: 1%

Results for Cc1nn(-c2cc(N3CCCC3)ccc2[N+](=O)[O-])c(=O)c2ccccc12 ?
IL-1B inflam inh: 16; DT40 TDP1 no CPT: inconclusive; DT40 TDP1 CPT: -21%; D3 antag: -59*; D3 ag: -1; ClpP mod: 2%

What do the screens show for `Cc1ccc(S(=O)(=O)NCC(=O)OCC(=O)N(CCC#N)c2ccccc2)cc1`?
IL-1B inflam inh: 18; DT40 TDP1 no CPT: -6%; DT40 TDP1 CPT: 5%; D3 antag: 7; D3 ag: 7; ClpP mod: 1%

What do the screens show for `CC(C)=CCC/C(C)=C/CNC(=O)C[C@H]1C[C@H](C(=O)N(C(C)C)C(C)C)[C@@]2(C)c3[nH]c4cc(CCC(=O)N(C)C)ccc4c3CCN2C1=O`?
IL-1B inflam inh: -67*; DT40 TDP1 no CPT: 9.2µM*; DT40 TDP1 CPT: 10µM*; D3 antag: -6; D3 ag: -26; ClpP mod: 0%

How did Cc1ccc(NC(=O)COc2ccc(-c3nnco3)cc2)cc1S(=O)(=O)N1CCOCC1 do in these assays?
IL-1B inflam inh: -23; DT40 TDP1 no CPT: 13µM*; DT40 TDP1 CPT: inconclusive; D3 antag: 5; D3 ag: 0
